Several values for one entry are separate records, joined by “and”; a condition that tells them apart may be missing. Identical values can stand only once. Results filed as inconclusive are left out. Activity calls are given as the source filed them. Calls follow the shape of the dose curve; as a rule, active = well fitted curve in the direction sought with a large enough effect; inconclusive = small, poorly fitted or top-dose-only effect, or another doubt; inactive = no such curve, though single readings can be large; an effect the other way counts as inactive or inconclusive.
Tests used:
[1] = qHTS Assay for Identifying Gametocytocidal Compounds (AID 743244);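 also: % is scaled to controls: 0 for no effect and ±100 for the full control effect; actives lower the fluorescent signal which means gametocytes are killed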; details: P. falciparum 3D7 stage III-V gametocytes, alamarBlue, 72 h; max response: hits give low values
How it was run: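 Fluorescence at Ex 525/Em 598 nm, recorded 24 h after alamarBlue addition, reports residual metabolic activity of 3D7 gametocytes (stages III–V) following 72 h compound exposure at 37 °C, 5% CO2.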

[2] = qHTS assay for cell viability of the p53RE-bla HCT-116 cell line (AID 743292); also: % is scaled to controls: 0 for no effect and ±100 for the full control effect; nearly all actives have a fitted effect of over 55% in size
How it was run: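 After plating at 4,000 cells per well and a 5 h rest at 37 C, HCT-116 cells carrying p53RE-bla received test chemicals in DMSO. Sixteen hours later at 37 C, CellTiter-Glo was added and luminescence recorded following 30 min at room temperature.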

[3] = qHTS assay for measurement of the activity of small molecule inhibitors on Zika virus induced Caspase-3 activity in human astrocytoma cells (AID 1224859);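 also: plate controls were ZIKV-infected untreated cells for no effect and uninfected cells for full effect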
How it was run: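 Caspase activation in ZIKV-infected SNB-19 cells (2 FFU/cell, 6 h) measured by Caspase-Glo 3/7 luminescence after 30 min RT; compound pre-incubated 1 h; normalised to uninfected and infected controls.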

[4] = qHTS assay to identify small molecule inhibitors of chordoma cells - UCH-1 (AID 1259355); also: % is scaled to controls: 0 for no effect and ±100 for the full control effect; nearly all actives have a fitted effect of over 55% in size
How it was run: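 Screening used approved and investigational drugs in 15-point titration against 800 seeded cells per well. A fixed combination of auranofin with camptothecin, doxorubicin, rubitecan and topotecan followed compound addition, and growth was scored by CellTiter-Glo after 48hr.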

[5] = qHTS assay to identify small molecule inhibitors of chordoma cells - UCH-2 (AID 1259356); also: series mostly up to about 46 µM; % is scaled to controls: 0 for no effect and ±100 for the full control effect
[6] = qHTS assay for cell viability of HEK293 cells (AID 743288); details: ATP luminescence (CellTiter-Glo), 18 h; max response: hits give low values; also: % is scaled to controls: 0 for no effect and ±100 for the full control effect; nearly all actives have a fitted effect of over 50% in size
How it was run: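 Readout is luciferase-coupled ATP content (CellTiter-Glo luminescence, 30 min room temperature) as a measure of metabolically competent cells. Parental HEK293 cells were plated 5 h or more before compound addition, then treated 18 h at 37 C.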

NCCO
inactive: max response [1] 6.49% | Potency [2] | Potency [3]

C[C@H](O)[C@H](O)[C@H]1CNc2nc(N)[nH]c(=O)c2N1
inactive: max response [1] -5.73% | Potency [4] | Potency [5]

S=c1[nH]c2ccccc2s1
inactive: max response [6] 3.04% and -5.55% | Potency [2] | Potency [3]

Source: PubChem BioAssay (NCATS)
